Assay outcomes deposited in PubChem BioAssay by The Scripps Research Institute Molecular Screening Center.
PAFAH2 FP inh – PAFAH2 enzyme inhibitors, primary screen, biochemical, fluorescence polarization, human; inhibition, % at 3.39 µM; Platelet-activating factor acetylhydrolase 2, cytoplasmic (Homo sapiens), Q99487; 340,000 tested, 0.99% active; recombinant PAFAH2, FP-rhodamine activity probe;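 active = inhibition above the mean over all tested compounds plus 3 SD, cut at about 30% in these data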;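 also: inhibitors block probe labeling of enzyme so polarization drops; 0% = enzyme with DMSO and 100% = wells lacking PAFAH2 protein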
PAFAH1B3 inh – PAFAH1B3 enzyme inhibitors, primary screen, biochemical, fluorescence polarization, human. inhibition, % at 3.39 µM. Platelet-activating factor acetylhydrolase IB subunit alpha1 (Homo sapiens), Q15102. recombinant PAFAH1B3, FP-rhodamine probe. AID 492972, 2010. 340,000 tested, 0.28% active;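 active = inhibition above the screen-wide average of all tested compounds plus 3 SD, cut at about 25% in these data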;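 also: 0% = enzyme with DMSO only and 100% = wells lacking PAFAH1B3 protein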
pPAFAH FP inh – pPAFAH enzyme inhibitors, primary screen, biochemical, fluorescence polarization, human; Platelet-activating factor acetylhydrolase (Homo sapiens), Q13093; recombinant pPAFAH, FP-rhodamine probe fluorescence polarization; inhibition, % at 3.39 µM; 330,000 tested, 1.5% active;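 active = inhibition above the mean inhibition across the screen plus 3 SD, cut at about 25% in these data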;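 also: inhibitors block binding of the rhodamine activity-based probe so polarization drops; 0% = enzyme with DMSO and 100% = wells lacking pPAFAH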
PAFAH1B2 inh – PAFAH1B2 enzyme inhibitors, primary screen, biochemical, fluorescence polarization, human; Platelet-activating factor acetylhydrolase IB subunit alpha2 (Homo sapiens), P68402; recombinant PAFAH1B2, FP-rhodamine activity probe; inhibition, % at 3.39 µM; 340,000 tested, 1.2% active; AID 492953, 2010;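 active = inhibition above the mean of all tested compounds plus 3 SD, cut at about 24% in these data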;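 also: 0% = enzyme with DMSO and 100% = wells lacking PAFAH1B2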
E coli Lon inh – inhibitors of E. coli Lon protease, primary screen, biochemical, fluorescence polarization. 360,000 tested, 0.42% active. inhibition, % at 7.94 µM. purified E. coli Lon protease. P0A9M0; in the data active = inhibition above about 13%, passing the limit was not always enough;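 also: 0% = enzyme with probe and DMSO and 100% = no enzyme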
Rin1 Abl inh – inhibitors of Rin1-Abl protein binding, primary screen, biochemical, TR-FRET; Tyrosine-protein kinase ABL1 (Homo sapiens) + Ras and Rab interactor 1 (Homo sapiens), …; inhibition, % at 7.35 µM; 360,000 tested, 0.4% active; AID 588664, 2011; in the data active = inhibition above about 5%, passing the limit was not always enough
Target sequence (P00519 whole entry, looked up): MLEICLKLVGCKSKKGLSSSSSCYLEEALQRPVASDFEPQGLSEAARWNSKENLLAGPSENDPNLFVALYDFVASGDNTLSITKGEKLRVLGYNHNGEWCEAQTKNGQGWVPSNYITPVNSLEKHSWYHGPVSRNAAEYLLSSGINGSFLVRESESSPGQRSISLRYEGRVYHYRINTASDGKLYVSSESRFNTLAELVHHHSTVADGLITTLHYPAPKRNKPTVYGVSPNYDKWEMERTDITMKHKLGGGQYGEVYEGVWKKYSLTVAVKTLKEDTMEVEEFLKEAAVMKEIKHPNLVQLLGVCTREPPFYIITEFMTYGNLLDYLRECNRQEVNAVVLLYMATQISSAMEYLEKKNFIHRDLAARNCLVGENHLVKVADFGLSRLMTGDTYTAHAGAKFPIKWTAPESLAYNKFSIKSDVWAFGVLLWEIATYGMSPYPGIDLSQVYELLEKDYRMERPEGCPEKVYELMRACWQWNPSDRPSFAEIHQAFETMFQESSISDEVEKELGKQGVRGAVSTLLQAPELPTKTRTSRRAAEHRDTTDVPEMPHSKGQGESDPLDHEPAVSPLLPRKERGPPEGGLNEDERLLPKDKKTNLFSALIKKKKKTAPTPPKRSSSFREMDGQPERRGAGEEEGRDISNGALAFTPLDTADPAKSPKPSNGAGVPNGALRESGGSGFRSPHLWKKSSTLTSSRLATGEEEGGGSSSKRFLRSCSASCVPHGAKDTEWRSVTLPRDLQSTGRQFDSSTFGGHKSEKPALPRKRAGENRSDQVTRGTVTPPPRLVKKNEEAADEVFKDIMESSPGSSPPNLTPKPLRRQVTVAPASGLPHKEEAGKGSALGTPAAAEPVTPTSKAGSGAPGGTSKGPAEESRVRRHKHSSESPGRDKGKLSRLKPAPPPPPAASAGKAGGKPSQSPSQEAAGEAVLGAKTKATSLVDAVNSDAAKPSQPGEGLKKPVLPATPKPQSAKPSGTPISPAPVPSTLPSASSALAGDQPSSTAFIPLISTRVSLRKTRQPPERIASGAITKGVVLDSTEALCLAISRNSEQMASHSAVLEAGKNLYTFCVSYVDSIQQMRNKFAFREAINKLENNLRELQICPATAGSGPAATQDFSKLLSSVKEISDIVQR
Target sequence (Q13671 whole entry, looked up): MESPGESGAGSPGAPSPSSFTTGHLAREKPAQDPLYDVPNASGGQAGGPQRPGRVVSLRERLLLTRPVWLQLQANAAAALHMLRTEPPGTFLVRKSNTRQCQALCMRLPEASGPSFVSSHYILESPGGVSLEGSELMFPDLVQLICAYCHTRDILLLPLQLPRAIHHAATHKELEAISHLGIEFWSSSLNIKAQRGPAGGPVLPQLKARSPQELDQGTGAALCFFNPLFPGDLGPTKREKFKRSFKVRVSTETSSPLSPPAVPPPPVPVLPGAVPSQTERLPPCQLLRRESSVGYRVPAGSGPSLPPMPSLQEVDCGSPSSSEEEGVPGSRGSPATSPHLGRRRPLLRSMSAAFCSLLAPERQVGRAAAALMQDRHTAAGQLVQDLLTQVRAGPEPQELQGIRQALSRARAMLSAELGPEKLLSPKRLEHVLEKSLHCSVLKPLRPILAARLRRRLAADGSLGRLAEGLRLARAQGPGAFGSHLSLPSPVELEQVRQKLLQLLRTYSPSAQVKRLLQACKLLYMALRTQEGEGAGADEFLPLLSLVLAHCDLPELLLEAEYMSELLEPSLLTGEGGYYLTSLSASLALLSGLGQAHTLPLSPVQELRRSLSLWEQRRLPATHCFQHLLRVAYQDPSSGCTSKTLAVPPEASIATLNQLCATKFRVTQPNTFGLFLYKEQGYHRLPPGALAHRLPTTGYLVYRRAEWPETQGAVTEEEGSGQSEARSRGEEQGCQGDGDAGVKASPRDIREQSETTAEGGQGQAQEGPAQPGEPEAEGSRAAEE
PAFAH1B3 confirm – PAFAH1B3 enzyme inhibitors, confirmation, biochemical, fluorescence polarization, human; shares compounds with PAFAH1B3 inh; recombinant PAFAH1B3, FP-Rh activity-based probe; inhibition, % at 3.39 µM; 390 tested, 30% active; AID 493032, 2011;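 active = average inhibition over triplicate runs above the hit cutoff set in the earlier primary screen, cut at about 25% in these data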;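 also: 0% = enzyme with DMSO and 100% = wells lacking PAFAH1B3 protein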
* = called active by the depositor. Only some compounds are listed: those with a hit (about 3.1% of all), similar ones and a draw of the others.

CCOC(=O)c1c(NC(=O)c2ccco2)n(C2CCCCC2)c2nc3ccccc3nc12 was read as PAFAH2 FP inh 16, PAFAH1B3 inh 59*, pPAFAH FP inh 6, PAFAH1B2 inh 20, E coli Lon inh -8, Rin1 Abl inh 4 and PAFAH1B3 confirm 20.
For COc1cc(C(=O)N/N=C/c2cn(Cc3cccc(F)c3)c3ccccc23)ccc1O the results were PAFAH2 FP inh -14, PAFAH1B3 inh 34*, PAFAH1B2 inh 10, E coli Lon inh 8, Rin1 Abl inh 1 and PAFAH1B3 confirm 18.
Cc1[nH]c2ccccc2c1/C=N/Nc1nc(N2CCCCC2)nc(N2CCCCC2)n1 was read as PAFAH2 FP inh -10, PAFAH1B3 inh 26*, pPAFAH FP inh 8, PAFAH1B2 inh 12, E coli Lon inh -1, Rin1 Abl inh -1 and PAFAH1B3 confirm 9.
For CC(Sc1nnc(CN2CCCC2)n1Cc1ccccc1)C(=O)Nc1ccc(F)c(F)c1F (configuration not stated) the results were PAFAH2 FP inh -4, PAFAH1B3 inh -10, PAFAH1B2 inh -4, E coli Lon inh -4 and Rin1 Abl inh 1.
For O=C(O)c1cccc(NN=C2c3ccccc3-c3ccccc32)c1 the results were PAFAH2 FP inh 20, PAFAH1B3 inh 42*, PAFAH1B2 inh 5, E coli Lon inh 3, Rin1 Abl inh 1 and PAFAH1B3 confirm 31*.
CC(NC1=CC(=O)c2cccnc2C1=O)C(O)c1ccccc1 (configuration not stated) was read as PAFAH2 FP inh 15, PAFAH1B3 inh 56*, PAFAH1B2 inh 13, E coli Lon inh -5, Rin1 Abl inh 0 and PAFAH1B3 confirm 43*.
Screening C[C@H](CO)N1C[C@H](C)[C@@H](CN(C)C(=O)Nc2ccccc2)Oc2c(NC(=O)Nc3ccccc3)cccc2C1=O returned PAFAH2 FP inh -1, PAFAH1B3 inh 8, pPAFAH FP inh 3, PAFAH1B2 inh 14, E coli Lon inh -8 and Rin1 Abl inh 4.
`Cc1ccc(S(=O)(=O)NC(CCC(N)=O)C(=O)NCc2ccc3c(c2)OCO3)c(C)c1` (configuration not stated) gave PAFAH2 FP inh 3, PAFAH1B3 inh 1, PAFAH1B2 inh 2, E coli Lon inh -10 and Rin1 Abl inh -2.
`CN=c1sc2c(n1C)C(=O)c1ccccc1C2=O` gave PAFAH2 FP inh 14, PAFAH1B3 inh 42*, PAFAH1B2 inh 13, E coli Lon inh -1, Rin1 Abl inh -4 and PAFAH1B3 confirm 29*.
Screening Brc1ccc(-c2csc(Nc3nc(-c4ccc(Br)cc4)cs3)n2)cc1 returned PAFAH2 FP inh 16, PAFAH1B3 inh 34*, pPAFAH FP inh 2, PAFAH1B2 inh 17, E coli Lon inh -8, Rin1 Abl inh 1 and PAFAH1B3 confirm 22.
`COc1cc([N+](=O)[O-])ccc1NC(=O)COC(=O)C=C(C)C` gave PAFAH2 FP inh -1, PAFAH1B3 inh 5, pPAFAH FP inh -2, PAFAH1B2 inh -5, E coli Lon inh -10 and Rin1 Abl inh -2.
For CN(C1CCCCC1)S(=O)(=O)c1ccc(SCC(=O)C(C)(C)C)nc1 the results were PAFAH2 FP inh 7, PAFAH1B3 inh 10, pPAFAH FP inh 3, PAFAH1B2 inh 9, E coli Lon inh -7 and Rin1 Abl inh -3.
CCOC(=O)C1CCN(c2nc(N)c3c(N)nc(SCC(=O)O)cc3c2C#N)CC1 was read as PAFAH2 FP inh 7, PAFAH1B3 inh 37*, PAFAH1B2 inh 19, E coli Lon inh 13, Rin1 Abl inh -1 and PAFAH1B3 confirm 20.
Screening O=C(N/N=C/c1ccccc1O)NC12CC3CC(CC(C3)C1)C2 returned PAFAH2 FP inh 5, PAFAH1B3 inh 26*, pPAFAH FP inh 5, PAFAH1B2 inh 6, E coli Lon inh 3, Rin1 Abl inh 4 and PAFAH1B3 confirm 21.
For O=C1ON=C(c2ccccc2)/C1=C/c1ccc(O)c(O)c1 the results were PAFAH2 FP inh 10, PAFAH1B3 inh 29*, pPAFAH FP inh 7, PAFAH1B2 inh 8, E coli Lon inh 5, Rin1 Abl inh 0 and PAFAH1B3 confirm 47*.
Screening O=C(CNC1CCCCC1)Nc1cccc(C(F)(F)F)c1 returned PAFAH2 FP inh 2, PAFAH1B3 inh 1, pPAFAH FP inh 4, PAFAH1B2 inh -5, E coli Lon inh -13 and Rin1 Abl inh -2.
Screening O=C(N1CCCCC1)C12CC3CC(C1)CC(C(=O)N1CCCCC1)(C3)C2 returned PAFAH2 FP inh 0, PAFAH1B3 inh 39*, pPAFAH FP inh 8, PAFAH1B2 inh 3, E coli Lon inh 7, Rin1 Abl inh -3 and PAFAH1B3 confirm 10.
`CCc1ccc(/C=C/C(=O)C2C(=O)c3ccccc3C2=O)cc1` gave PAFAH2 FP inh 11, PAFAH1B3 inh 28*, pPAFAH FP inh 10, PAFAH1B2 inh 9, E coli Lon inh -10, Rin1 Abl inh 1 and PAFAH1B3 confirm 8.
Screening Cc1cccc(NC(=O)CN2C(=O)N/C(=C\c3ccc(-c4cccc(C(=O)O)c4)o3)C2=O)c1 returned PAFAH2 FP inh 6, PAFAH1B3 inh 81*, pPAFAH FP inh 10, PAFAH1B2 inh 8, E coli Lon inh 4, Rin1 Abl inh 1 and PAFAH1B3 confirm 76*.
For Cc1nc(S/C(=C\c2ccc(-c3ccc(C(=O)O)c(Cl)c3)o2)C(=O)O)n[nH]1 the results were PAFAH2 FP inh 29, PAFAH1B3 inh 42*, PAFAH1B2 inh 15, E coli Lon inh -33, Rin1 Abl inh -1 and PAFAH1B3 confirm 27*.
Screening CC(C)(C)c1nnc2sc(SCC(=O)c3ccc(Cl)cc3)nn2c1=O returned PAFAH2 FP inh -2, PAFAH1B3 inh 27*, pPAFAH FP inh 1, PAFAH1B2 inh 8, E coli Lon inh 0, Rin1 Abl inh -3 and PAFAH1B3 confirm 14.
Screening Cc1cc(S(=O)(=O)N2CCOCC2)ccc1OCC(=O)Nc1ccccc1F returned PAFAH2 FP inh -13, PAFAH1B3 inh 1, pPAFAH FP inh -1, PAFAH1B2 inh 3, E coli Lon inh -6 and Rin1 Abl inh -2.
CCCCNC(=O)C(C1CCCCC1)N(CCN(C)C)C(=O)CCCN1C(=O)NC(c2ccc(-c3ccccc3)cc2)C(C(=O)OCc2ccccc2)=C1C (configuration not stated) was read as PAFAH2 FP inh -2, PAFAH1B3 inh 11, pPAFAH FP inh 8 and PAFAH1B2 inh -2.
Cc1ccc(C(=O)NC2CCN(CC(=O)NC3CCC(C)CC3)CC2)cc1 (configuration not stated) was read as PAFAH2 FP inh 4, PAFAH1B3 inh 5, pPAFAH FP inh 1, PAFAH1B2 inh 5, E coli Lon inh -1 and Rin1 Abl inh 1.
For COC(=O)c1ccccc1NC1=C/C(=N\S(=O)(=O)c2cccs2)c2ccccc2C1=O the results were PAFAH2 FP inh 9, PAFAH1B3 inh 55*, pPAFAH FP inh 21, PAFAH1B2 inh 19, E coli Lon inh -3, Rin1 Abl inh -4 and PAFAH1B3 confirm 52*.
Screening O=C(NCc1ccc(F)cc1F)[C@@H]1CCCN1C(=O)[C@@H]1CCCN1C(=O)c1cccc2ccccc12 returned E coli Lon inh 3.
